Source: PubChem BioAssay (NCI)
About 83,000 compounds went through this panel and 20% of them were active in at least one assay; those are over-represented in the sample as a whole.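 The test compound was applied at a single concentration to cells in 96-well plates for 48 hours, and percent growth was recorded.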 Values without a mark were called inactive. The source made the active and inactive calls. How the source made its calls: active means growth percent below 10; inactive means the rest.

What follows are compounds tested on HL-60(TB) leukemia (assay: NCI-60 one-dose screen, 48 h (100 = growth as untreated, 0 = no growth, -100 = all killed)). Conditions: 10 µM unless noted.
For `O=C1Nc2c(ccc(Cl)c2Cl)/C1=C/c1ccc(O)cc1`, the growth was 76.9%.
`O=C(Nc1ccc(-n2ccc3c(NC(=O)c4ccccc4)nccc32)cc1)c1ccc(Cl)c(C(F)(F)F)c1` showed a growth of 25.7%.
With `O=C(CBr)OCc1ccc([N+](=O)[O-])o1` the growth was 118%.
With `Cc1ncc(C(=O)Nc2ccc(CN3CCN(C)CC3)c(C(F)(F)F)c2)cc1C#Cc1cnc(N)c2ccc(C#N)cc12` the growth was 13.2%.
`Nc1ccc(Br)cc1C(F)(F)F` gave a growth of 90.2%.
For `C=C(C)C1CC(O)C2(C)CCCC3C2C1CC(C)C3(C)CC/C(C)=C/C(O)C1CCC(=O)c2c(OC)cc(OC)cc21` (stereo not given), the growth was 22.4%.
`CC(Sc1nc2sc3c(c2c(=O)n1-c1ccc(Cl)cc1)CCCC3)C(=O)Nc1nc(-c2ccc(Br)cc2)cs1` (stereo not given) was tested, and the growth was 98.6%.
Work on `CCCCCCc1cc(N=Nc2ccc(S(=O)(=O)Nc3cc(C)nc(C)n3)cc2)c(O)cc1O` yielded a growth of 94.4%.
`N#C/C(=C\c1ccc(Br)cc1)c1cc2ccccc2[nH]1` showed a growth of 98.2%.
Work on `O=c1[nH][nH]c(=O)c2cc([N+](=O)[O-])ccc12` yielded a growth of 96.2%.
Compound `CC1=C(C)C(=O)C(C(C)C2=C(C)C(=O)C(C)=C(C)C2=O)=C(C)C1=O` has a growth of 42.5%.
For `Nc1ncnc2c1C(c1ccc(Br)cc1)c1sc3c(F)cccc3c1O2` (stereo not given), the growth was 119%.
`Oc1ccccc1/C=N/N=C\c1ccccc1Cl` gave a growth of 30.9%.
Compound `CCN(CC)c1ccc(/C=C/C2=[N+](C)c3ccccc3C2(C)C)cc1` has a growth of 11.3%.
Compound `COc1cc(N)c2ncccc2c1Cl` has a growth of 85.6%.
`CCN(CC)S(=O)(=O)c1ccc(O)c(NC(=O)c2[nH]c(C)c(C(C)=O)c2CCc2ccc(Cl)cc2)c1` was tested, and the growth was 39.6%.
With `Cc1nn(CC(=O)O)c2c1C(=O)CC(C)(C)C2` the growth was 100%.
Work on `CC(=O)CC(=O)SC1=NCCS1` yielded a growth of 107%.
For `Cc1ccc(-c2noc(C)n2)cc1`, the growth was 100%.
`COc1ccc(Nc2ncc(Br)c(NCCCNC(=O)C3CCC3)n2)cc1` was tested, and the growth was -12.8% (active).
For `C#CC#CC#CC#CC#CC#CC#CC#CCC1OCC(COC(=O)O[C@@H](C(=O)O[C@H]2C[C@@]3(O)[C@@H](OC(=O)c4ccccc4)[C@@H]4[C@]5(OC(C)=O)CO[C@@H]5C[C@H](O)[C@@]4(C)C(=O)[C@H](OC(C)=O)C(=C2C)C3(C)C)[C@@H](NC(=O)c2ccccc2)c2ccccc2)O1` (stereo not given in full), the growth was 5.04% (active).
In the case of `COc1ccc2c(c1)C(Br)=C(CCO)C2c1ccccc1` (stereo not given), the growth is reported as 1.04% (active).
`CC1(C)CC(=O)C=C(N)C1` showed a growth of 71.8%.
`CCC(=O)Nc1ccccc1C#C/C=C\C#Cc1ccccc1C(F)(F)F` showed a growth of 17.3%.
`Cc1nn(-c2ccc(Cl)cc2)c(=O)n1CCN1CCOCC1` was tested, and the growth was 105%.
With `CCOC(Cc1c(N)[nH]c(=S)[nH]c1=O)OCC` the growth was 90.3%.
In the case of `COc1cccc(-c2nc(SCC(=O)Nc3ccc(C(=O)/C=C/c4ccc(OC)c(OC)c4)cc3)[nH]c(=O)c2C#N)c1`, the growth is reported as 98.2%.
Compound `CCCCCCCCCCCCC1CCC/C=C\CCC(=O)O1` (stereo not given) has a growth of 88.6%.
`Cc1ccc(C(=O)C2C(=O)C3CCC2C3)cc1` (stereo not given) showed a growth of 98.3%.
In the case of `COc1ccc(C2C(C#N)=C(N)Oc3c2sc2c(C)cccc32)cc1` (stereo not given), the growth is reported as -13.9% (active).
Compound `CC12CC3CC1C(C(=O)O2)C3C(=O)O` (stereo not given) has a growth of 95.6%.
In the case of `Cc1c(Cl)ccc2c(C(=O)Cl)cc(-c3ccccc3)nc12`, the growth is reported as 88.9%.
Work on `CCCCn1c(=O)c(-c2cc(-c3ccc(Cl)cc3)nc(-c3ccc(Cl)cc3)c2)cc2ccc(Cl)cc21` yielded a growth of 100%.
For `CN(Cc1cc(Br)cc(Br)c1O)Cc1cc(Br)cc(Br)c1O`, the growth was 22.7%.
With `COc1ccc(-c2nc(SCCC(C)C)nc(Nc3ccc(C(=O)O)cc3)c2C#N)cc1` the growth was 71.6%.
For `CCOc1ccccc1C(=O)OCC(=O)Nc1cccc(S(=O)(=O)N(C)C)c1`, the growth was 86.2%.
In the case of `COc1ccc2c(c1)cn1c3ccc(OC)cc3[nH]c(=O)c21`, the growth is reported as -53.8% (active).
`N[C@H]1CCC[C@@H]1NCCCCN1C(=O)c2cccc3cc([N+](=O)[O-])cc(c23)C1=O` was tested, and the growth was 29.4%.
Compound `Cc1ccc(S(=O)(=O)N(C)CCCCCC(=O)O)cc1` has a growth of 93.4%.
In the case of `c1ccc(-c2nn(-c3ccccc3)[n+](-c3cccc4ccccc34)n2)cc1`, the growth is reported as -25.8% (active).
